Our source for the composite z-score and z-score values is PubChem BioAssay.

Experiment [1] has as its system Plasmodium falciparum Sir2 (PF13_0152, Sir2A). Kind of experiment: pfSir2 binders on small-molecule microarrays, primary screen, biochemical, small-molecule microarray, 635 nm fluorescence (AID 1098).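 Note: score merges spot fluorescence intensity with its signal-to-noise ratio.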 The conditions noted are these: small-molecule microarray binding, fluorescence 635 nm; higher = more signal.
Experiment [2] is described as follows: small-molecule microarray binders of probe aDKK1, primary screen, biochemical, biotinylated probe, 635/667 nm fluorescence (AID 1099).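 Note: score merges 667nm spot fluorescence with signal to noise across triplicate slides.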 The conditions noted are these: higher = more signal.
The nature of experiment [3]: small-molecule microarray binders of probe aCHRDL2, primary screen, biochemical, biotinylated probe, 635/667 nm fluorescence (AID 1100). The conditions noted are these: higher = more signal.
Experiment [4] in a line: splicing luciferase reporter signal modulators, primary screen, spliceosome inhibition project, cell-based, HEK293, splice +/- reporter (AID 1101).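 Note: HEK293 cells carrying a splicing-competent luciferase reporter gene; test concentration not given here.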 The conditions noted are these: luminescence, 24 h, higher = more signal, called active from +8 up or from −8 down. On the technique in general: In a reporter assay the amount or activity of a reporter protein is the signal.
Experiment [5] deals with Fibroblast growth factor 10 (Homo sapiens) (UniProt O15520). Kind of experiment: FGF10 binders on small-molecule microarrays, primary screen, biochemical, small-molecule microarray, 635 nm fluorescence (AID 1102). The settings on record: FGF10 binding, fluorescence 635 nm, higher = more signal.
Chain of Fibroblast growth factor 10 (Homo sapiens) (O15520 whole entry, looked up): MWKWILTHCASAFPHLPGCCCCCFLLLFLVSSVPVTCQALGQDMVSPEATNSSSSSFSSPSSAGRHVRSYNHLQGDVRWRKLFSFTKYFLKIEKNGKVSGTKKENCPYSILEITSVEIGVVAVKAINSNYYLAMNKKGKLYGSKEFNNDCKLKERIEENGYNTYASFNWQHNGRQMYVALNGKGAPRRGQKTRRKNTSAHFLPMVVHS
The subject of experiment [6] is glycogen synthase kinase-3 (GSK3A per assay name; protocol says GSK3B). Kind of experiment: GSK3 binders on small-molecule microarrays, primary screen, biochemical, small-molecule microarray, 635 nm fluorescence, GSK3A (AID 1103). Note: the record names both GSK3A and GSK3B. The conditions noted are these: small-molecule microarray binding, fluorescence 635 nm; higher = more signal.
The target in experiment [7] is Epidermal growth factor receptor (Homo sapiens) (UniProt P00533). Kind of experiment: EGFR binders on small-molecule microarrays, primary screen, biochemical, small-molecule microarray, 635 nm fluorescence (AID 1104).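 Note: score merges 667 nm emission intensity with spot signal to noise over triplicate slides.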 The settings on record: EGFR binding, higher = more signal.
Chain of Epidermal growth factor receptor (Homo sapiens) (P00533 whole entry, looked up): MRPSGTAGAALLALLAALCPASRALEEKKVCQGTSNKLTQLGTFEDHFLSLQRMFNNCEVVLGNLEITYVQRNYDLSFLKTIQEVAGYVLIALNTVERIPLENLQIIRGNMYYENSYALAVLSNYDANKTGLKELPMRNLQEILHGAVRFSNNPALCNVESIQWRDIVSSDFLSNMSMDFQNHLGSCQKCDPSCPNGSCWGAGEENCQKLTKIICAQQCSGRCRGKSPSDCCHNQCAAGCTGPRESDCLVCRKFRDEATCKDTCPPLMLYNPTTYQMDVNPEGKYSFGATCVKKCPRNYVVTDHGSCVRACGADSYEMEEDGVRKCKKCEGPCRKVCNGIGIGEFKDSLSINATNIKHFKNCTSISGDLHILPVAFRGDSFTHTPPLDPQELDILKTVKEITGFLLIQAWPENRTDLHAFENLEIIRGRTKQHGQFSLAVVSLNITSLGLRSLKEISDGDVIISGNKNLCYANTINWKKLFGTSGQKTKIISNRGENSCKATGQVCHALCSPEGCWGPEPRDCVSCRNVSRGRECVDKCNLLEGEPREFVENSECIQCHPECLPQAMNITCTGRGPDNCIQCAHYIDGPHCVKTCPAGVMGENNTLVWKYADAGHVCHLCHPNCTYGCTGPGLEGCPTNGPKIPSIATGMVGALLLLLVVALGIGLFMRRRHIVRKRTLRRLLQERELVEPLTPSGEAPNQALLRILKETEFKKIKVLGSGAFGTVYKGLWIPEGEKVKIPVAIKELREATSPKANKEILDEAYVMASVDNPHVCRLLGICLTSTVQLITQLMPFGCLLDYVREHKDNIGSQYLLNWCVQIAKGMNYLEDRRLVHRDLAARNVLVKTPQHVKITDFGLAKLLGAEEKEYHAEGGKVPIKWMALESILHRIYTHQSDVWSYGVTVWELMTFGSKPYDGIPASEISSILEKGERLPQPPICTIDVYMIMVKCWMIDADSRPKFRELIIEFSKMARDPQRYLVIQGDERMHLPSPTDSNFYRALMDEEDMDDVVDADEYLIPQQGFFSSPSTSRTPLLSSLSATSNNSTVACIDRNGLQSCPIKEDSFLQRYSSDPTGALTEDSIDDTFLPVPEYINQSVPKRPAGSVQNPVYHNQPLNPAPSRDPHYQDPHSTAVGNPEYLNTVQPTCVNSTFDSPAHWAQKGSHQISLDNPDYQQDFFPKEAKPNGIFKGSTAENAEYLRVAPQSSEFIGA
In experiment [8] the target is Follistatin-related protein 3 (Homo sapiens) (UniProt O95633). Kind of experiment: FSTL3 binders on small-molecule microarrays, primary screen, biochemical, small-molecule microarray, 635 nm fluorescence (AID 1105).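 Note: score merges emission near 667 nm and signal to noise per printed spot across three slides.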 The settings on record: FSTL3 binding, higher = more signal.
Chain of Follistatin-related protein 3 (Homo sapiens) (O95633 whole entry, looked up): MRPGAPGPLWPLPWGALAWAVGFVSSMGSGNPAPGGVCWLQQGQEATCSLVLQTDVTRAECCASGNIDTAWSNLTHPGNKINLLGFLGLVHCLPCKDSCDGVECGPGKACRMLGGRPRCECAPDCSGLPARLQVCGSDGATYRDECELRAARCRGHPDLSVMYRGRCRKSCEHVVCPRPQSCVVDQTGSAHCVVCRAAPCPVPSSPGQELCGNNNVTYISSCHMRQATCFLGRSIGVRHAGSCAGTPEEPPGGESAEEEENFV
Experiment [9] deals with Dickkopf-related protein 1 (Homo sapiens) (UniProt O94907). Kind of experiment: DKK1 binders on small-molecule microarrays, primary screen, biochemical, small-molecule microarray, 635 nm fluorescence scan (AID 1106).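 Note: score merges emission near 667 nm with signal to noise over three replicate slides.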 The conditions noted are these: DKK1 binding, higher = more signal.
Chain of Dickkopf-related protein 1 (Homo sapiens) (O94907 whole entry, looked up): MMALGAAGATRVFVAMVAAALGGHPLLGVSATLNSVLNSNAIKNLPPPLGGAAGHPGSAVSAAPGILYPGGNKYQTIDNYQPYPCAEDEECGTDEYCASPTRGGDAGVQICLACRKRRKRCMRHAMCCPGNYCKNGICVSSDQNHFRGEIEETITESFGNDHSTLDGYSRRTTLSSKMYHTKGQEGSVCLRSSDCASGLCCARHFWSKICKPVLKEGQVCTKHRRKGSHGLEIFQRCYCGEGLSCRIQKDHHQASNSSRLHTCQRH
In experiment [10] the test system is Inhibin beta A chain (activin A). Kind of experiment: INHBA (activin A) binders on microarrays, primary screen, biochemical, small-molecule microarray, 635 nm fluorescence scan (AID 1107).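 Note: mouse activin A protein probed at 4.33 µg/mL on printed slides; score merges bound-protein fluorescence near 667 nm with spot signal-to-noise.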 The conditions noted are these: small-molecule microarray binding, higher = more signal.
Experiment [11] deals with Human papillomavirus type 1a protein E7 (residues 44-93). Kind of experiment: HPV1a E7 fragment binders on microarrays, primary screen, biochemical, small-molecule microarray, residues 44-93, 635 nm fluorescence (AID 1108).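 Note: E7 fragment applied at 1 µg/mL in TBST for 1 h at 4 C; score combines spot fluorescence with its signal to noise ratio.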 The conditions noted are these: small-molecule microarray binding, fluorescence 635 nm; higher = more signal.
Experiment [12] is described as follows: modulators of HCV replicon luciferase signal, primary screen, HCV replication inhibitor project, Huh7 cells, luciferase reporter (AID 1109).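 Note: huh7 hepatoma cells harbouring a luciferase neomycin HCV replicon reporter; luciferase luminescence as measure of HCV replicon replication; test concentration not given here.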 The settings on record: 48 h, higher = more signal. (In general: In antiviral work, replicon cells carry a viral genome segment that copies itself.)
Experiment [13] deals with Left-right determination factor 2 (Homo sapiens) (UniProt O00292). Kind of experiment: LEFTY2 binders on small-molecule microarrays, primary screen, biochemical, small-molecule microarray, 635 nm fluorescence scan (AID 1110). The settings on record: LEFTY2 binding, higher = more signal.
Chain of Left-right determination factor 2 (Homo sapiens) (O00292 whole entry, looked up): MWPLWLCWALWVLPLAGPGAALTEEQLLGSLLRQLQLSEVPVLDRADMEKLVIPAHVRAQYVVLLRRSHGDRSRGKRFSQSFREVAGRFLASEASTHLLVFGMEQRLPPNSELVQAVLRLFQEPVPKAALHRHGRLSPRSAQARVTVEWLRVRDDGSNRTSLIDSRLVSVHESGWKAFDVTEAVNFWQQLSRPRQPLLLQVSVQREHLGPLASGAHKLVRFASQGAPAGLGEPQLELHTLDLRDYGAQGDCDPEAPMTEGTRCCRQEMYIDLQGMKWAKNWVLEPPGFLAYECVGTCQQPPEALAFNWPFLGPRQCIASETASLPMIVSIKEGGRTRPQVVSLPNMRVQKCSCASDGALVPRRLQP
Experiment [14] deals with Calmodulin-1 (Homo sapiens) (UniProt P0DP23). Kind of experiment: CALM1 binders on microarrays, EGTA buffer, profiling panel, biochemical, small-molecule microarray, Cy5-labelled CALM1 (AID 1111).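 Note: labelled calmodulin applied in Tris saline Tween buffer holding calcium plus EGTA and DTT.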 The settings on record: Cy5-CALM1 binding fluorescence, higher = more signal.
Experiment [15] shares this target. Kind of experiment: calcium-bound CALM1 binders on microarrays, profiling panel, artefact control for SMM control-protein annotation, biochemical, small-molecule microarray, Cy5-labelled CALM1, plus calcium (AID 1112).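 Note: score merges spot fluorescence with signal to noise from triplicate slides.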 The conditions noted are these: Cy5-CALM1 binding fluorescence, higher = more signal.
Experiment [16] is described as follows: small-molecule microarray binders of probe aWnt5a, primary screen, biochemical, biotinylated probe, 635/667 nm fluorescence (AID 1113).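 Note: score merges 667 nm fluorescence intensity with signal-to-noise per printed feature.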 The conditions noted are these: higher = more signal.
The nature of experiment [17]: small-molecule microarray binders of probe aShh, primary screen, biochemical, biotinylated probe, 635/667 nm fluorescence (AID 1114).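 Note: probe is biotin-labelled aShh protein from a stem cell growth factor screen; measures binding of labelled protein to compounds printed on the slide; score merges feature fluorescence at 667 nm with signal-to-noise.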 The conditions noted are these: higher = more signal.
Experiment [18] in a line: small-molecule microarray binders of probe aNog, primary screen, biochemical, biotinylated probe, 635/667 nm fluorescence (AID 1115).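 Note: probe is biotinylated aNog protein used at 0.15 µg/mL for 1 h at 4 C; z-score combines 667 nm fluorescence of each spot with its signal to noise.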 The conditions noted are these: higher = more signal.
In experiment [19] the target is Torsin-1A-interacting protein 1 (Homo sapiens) (UniProt Q5JTV8). Kind of experiment: LAP1 binders from COS7 cell lysate, primary screen, small-molecule microarray, 635/667 nm fluorescence (AID 1116). The settings on record: COS7-hLAP1 lysate binding, 635 nm fluorescence, higher = more signal.
Chain of Torsin-1A-interacting protein 1 (Homo sapiens) (Q5JTV8 whole entry, looked up): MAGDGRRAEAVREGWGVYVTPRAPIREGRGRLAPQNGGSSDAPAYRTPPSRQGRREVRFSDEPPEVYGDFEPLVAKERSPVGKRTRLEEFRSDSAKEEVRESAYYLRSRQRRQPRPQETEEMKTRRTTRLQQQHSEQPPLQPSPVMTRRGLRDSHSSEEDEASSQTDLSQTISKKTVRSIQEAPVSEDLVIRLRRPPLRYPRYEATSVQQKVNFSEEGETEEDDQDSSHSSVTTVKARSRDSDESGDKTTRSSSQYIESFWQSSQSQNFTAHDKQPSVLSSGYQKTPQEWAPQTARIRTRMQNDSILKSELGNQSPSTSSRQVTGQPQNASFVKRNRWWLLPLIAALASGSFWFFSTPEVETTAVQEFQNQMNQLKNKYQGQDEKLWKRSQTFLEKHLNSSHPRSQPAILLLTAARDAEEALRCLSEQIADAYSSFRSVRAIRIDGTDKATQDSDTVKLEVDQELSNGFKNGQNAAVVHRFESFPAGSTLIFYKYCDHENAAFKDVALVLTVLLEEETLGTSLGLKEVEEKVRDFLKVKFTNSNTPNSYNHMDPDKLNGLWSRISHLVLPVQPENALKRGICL
For experiment [20], the target named is Alpha-bungarotoxin (Bungarus multicinctus) (UniProt P60615). Kind of experiment: alpha-bungarotoxin binders on microarray, profiling panel, artefact control for SMM control protein annotation, biochemical, small-molecule microarray, Alexa647 label, 635/667 nm fluorescence (AID 1117). The settings on record: alpha-BTX-A647 binding fluorescence, higher = more signal.
Chain of Alpha-bungarotoxin (Bungarus multicinctus) (P60615 whole entry, looked up): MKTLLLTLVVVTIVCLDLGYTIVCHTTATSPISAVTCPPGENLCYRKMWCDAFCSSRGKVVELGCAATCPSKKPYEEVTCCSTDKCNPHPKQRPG

Calls of active or inactive are those of the source.

In the case of `O=C(O)C1N=C(c2ccc(OCCCO)cc2)N(c2ccccc2)O1` (stereo not given), the composite z-score in experiment [1] stood at 0.524; in experiment [2], 0.187; in [3], 0.391; in experiment [5], 1.22; in [6], 0.472; in experiment [7], 0.327. Also, the composite z-score was 0.285 in [8]; -0.0405 in experiment [9]; 0.712 in [10]; 1.13 in experiment [11]; 0.509 in experiment [13]; 0.37 in [14]. Further, the composite z-score is -0.218 in experiment [15]; -0.0478 in [16]; -0.0769 in experiment [17]; -0.402 in experiment [18]; 0.435 in experiment [19]; 0.447 in experiment [20]. Further, the z-score was -0.303 (inactive) in [4] and -0.643 in experiment [12].
For the molecule `CC(C)NC(=O)[C@@]1(Cc2ccccc2I)c2ccccc2C(=O)N(Cc2ccccc2Cl)[C@H]1c1ccc(CO)cc1`, the composite z-score in experiment [1] worked out at 0.972; in experiment [2] it was 0.13; in experiment [3], 0.156; in experiment [5] it was 1.1; in [6] it was 1.16; in experiment [7] it was 0.355. Besides, the composite z-score was 0.575 in [8]; 0.533 in experiment [9]; 0.529 in experiment [10]; 1.37 in experiment [11]; 0.45 in experiment [13]; 0.789 in experiment [14]. Further, the composite z-score in experiment [15] is -0.129; in experiment [16], 0.0077; in experiment [17] it was 0.0062; in experiment [18], 0.0139; in experiment [19], 0.795; in [20], 1.28. Besides, the z-score is -0.833 (inactive) in [4] and -1.97 in [12].
On to `O=C1[C@H]2C=C(Br)[C@H](C[C@@H]2OCCCCCCO)[C@@]12CO2`, for which the composite z-score in experiment [1] is 1.21; in experiment [2], -0.142; in [3], -0.0272; in experiment [5], -0.117; in experiment [6] it was -0.363; in [7] it was -0.0491. Further, the composite z-score in experiment [8] was -0.154; in experiment [9] it was -0.0712; in experiment [10], 1.61; in [11], -1.01; in experiment [13] it was -0.057; in experiment [14], -0.714. In addition, the composite z-score is -1.44 in [15]; -0.006 in experiment [16]; -0.106 in [17]; -0.234 in [18]; 0.0589 in experiment [19]; -1.17 in experiment [20]. Further, the z-score was 0.428 (inactive) in experiment [4] and -3.2 in experiment [12].
Turning to `N#Cc1ccc(C(O)C2C=CC3C(=O)N(c4ccccc4)C(=O)C3N2Nc2ccccc2F)cc1` (stereo not given), the composite z-score is 1.65 in [1]; -0.0589 in experiment [2]; 0.267 in experiment [3]; 0.877 in experiment [5]; 0.849 in [6]; 0.77 in [7]. In addition, the composite z-score in experiment [8] was 0.746; in experiment [9], -0.116; in experiment [10] it was 0.299; in experiment [11], 1.29; in [13], 0.262; in experiment [14], 0.123. The composite z-score in experiment [15] was -0.564; in [16] it was 0.0037; in [17], -0.218; in experiment [18], -0.376; in [19] it was 0.0448; in [20], 0.175. Moreover, the z-score in experiment [4] was -1.37 (inactive); in [12], -0.494.
Turning to `C=CCNC(=O)[C@H]1[C@@H]2C(=O)O[C@@H](c3ccccc3)[C@@H](c3ccccc3)N2[C@@H](c2ccc(OCCO)cc2)[C@]12C(=O)Nc1ccc(C#CCC(C(=O)OC)C(=O)OC)cc12`, the composite z-score in experiment [1] came out at 1.25; in [2], 0.313; in experiment [3], 0.655; in experiment [5], 1.29; in experiment [6], 1.09; in [7] it was 0.787. Moreover, the composite z-score in [8] was 1.25; in experiment [9], 0.83; in experiment [10], 0.559; in experiment [11], 0.694; in [13], 1.37; in experiment [14], 0.832. Moreover, the composite z-score in experiment [15] was 0.478; in [16] it was 0.0805; in experiment [17], -0.254; in experiment [18], -0.126; in [19], 0.357; in experiment [20], 1.34. For the same molecule, the z-score in experiment [4] is 0.279 (inactive); in experiment [12], -2.22.
Take `CC[C@@H]1C=C(C(=O)O)[C@H](c2cccc3ccccc23)N1S(=O)(=O)c1ccc(C)cc1`: the composite z-score in [1] was found to be 0.819; in experiment [2], 0.0149; in [3] it was 0.0792; in [5] it was 0.51; in [6], 0.466; in [7], 0.294. Besides, the composite z-score was 0.495 in experiment [8]; 0.153 in [9]; 1.02 in [10]; 0.828 in experiment [11]; 0.132 in experiment [13]; 1.45 in [14]. Also, the composite z-score in experiment [15] was 0.725; in [16], 0.0742; in [17] it was -0.17; in experiment [18], 0.526; in experiment [19] it was 0.909; in [20], -0.158. For the same molecule, the z-score in experiment [4] was 0.756 (inactive); in experiment [12], 0.0731.
In the case of `NCCCCCCNC(=O)[C@H]1C[C@H]2C(=O)N[C@@H](Cc3ccccc3)C(=O)N2[C@H]1c1cccc(OCCO)c1`, the composite z-score in [1] was found to be 0.809; in [2], 0.682; in [3], 0.713; in experiment [5], 0.324; in experiment [6] it was 0.0638; in experiment [7], 0.13. The composite z-score was 0.362 in [8]; -0.0608 in experiment [9]; 0.101 in experiment [10]; 0.694 in experiment [11]; 0.146 in experiment [13]; 2.14 in experiment [14]. For the same molecule, the composite z-score in [15] was 0.857; in [16], -0.0718; in experiment [17], 0.356; in experiment [18], 0.0574; in [19], 1.6; in [20], 0.576. The z-score in [4] was -0.895 (inactive); in experiment [12], 0.794.
